Compound activity as filed in PubChem.
HCMV antiviral – human cytomegalovirus inhibition; HFF cells, HCMV-luciferase reporter, 72 h; active compounds read low; activity change, negative = inhibition, % at 57.5 µM; actives 4.5% (n = 410,000); AID 1259415; in the data active means activity change below about -60%; inconclusive means no clear call, values can overlap the other calls; inactive means above about -39%
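Two-dose cell screen: HFF monolayers treated with compounds and infected with luciferase-expressing HCMV at 1 PFU/cell, 72 h at 37C, then lysed for luciferase measurement.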
FMDV inh – blocks foot and mouth disease virus. FMDV antiviral cell-based qHTS. Potency, µM (titrated, usually from 57.9 µM), without a hit: at the top dose activity change, negative = inhibition, hits mostly inhibitors. actives 1.2% (n = 410,000); calls by dose curve; tested in HEK293T cells; further: read-out not given here; potency means the concentration at half of the fitted maximal effect; nearly all actives have a fitted effect of over 45% in size
Vaccinia mCherry – vaccinia inhibition (mCherry reporter); Vaccinia virus mCherry reporter infection, fluorescence; Potency, µM (series often up to 36.5 µM), inactives show at the highest dose activity change, negative = inhibition, most hits filed as inhibitors; actives 0.63% (n = 310,000); AID 720579; calls by dose curve; tested in A549 cells; further: potency means the concentration at half of the fitted maximal effect; nearly all actives have a fitted effect of over 35% in size
MARV entry inh – inhibitors of Marburg virus binding or cell entry; Marburg virus pseudotyped entry inhibition, cell reporter; Potency, µM (highest dose often 37.8 µM), for the others: at the top dose activity change, negative = inhibition, most hits filed as inhibitors; actives 1.8% (n = 300,000); AID 540276; calls by dose curve; tested in HEK293 cells; further: potency means the concentration at half of the fitted maximal effect
VACV Venus inh – inhibitors of vaccinia virus (Venus reporter) | Potency, µM (top dose mostly 36.5 µM), inactives show top-dose activity change, negative = inhibition, usual class: inhibitors | Vaccinia virus Venus reporter expression, fluorescence | AID 720580 | actives 0.46% (n = 330,000); calls by dose curve; tested in A549 cells; further: potency means the concentration at half of the fitted maximal effect; nearly all actives have a fitted effect of over 30% in size
Lassa entry inh – Lassa virus entry inhibition; Lassa virus pseudotype entry inhibition, cell reporter; Potency, µM (doses to about 37.9 µM), inactives show top-dose activity change, negative = inhibition, hits mostly inhibitors; actives 1.2% (n = 300,000); AID 540256; calls by dose curve; tested in HEK293 cells; further: potency means the concentration at half of the fitted maximal effect; nearly all actives have a fitted effect of over 50% in size
Numbers without * were called inactive; i = inactive; ? = inconclusive; / = not tested or not shown; + = active, no number; ! = a repeat was not active; [ ] = dose if it differs, or a comment. In the library only some 6.5% were active in any assay of this set; here they are far more common. On the % scale 0 is the no-effect control and ±100 the full control effect.

SMILES | HCMV antiviral | FMDV inh | Vaccinia mCherry | MARV entry inh | VACV Venus inh | Lassa entry inh
c1ccc(C2=Nn3c(nnc3-c3ccncc3)SC2)cc1 | -73* | -24% | i | ? | -5% | 4%
C[C@@H]1[C@H](c2ccccc2)OCCS(=O)(=O)N1Cc1ccc(Cl)cc1 | / | / | -29% | / | -24% | /
COc1ccccc1N1CCN(S(=O)(=O)CCNC(=O)C23CC4CC(CC(C4)C2)C3)CC1 | -13 | 14µM* | / | / | / | /
COc1cc(=O)n2c(c1C(=O)NCc1ccco1)CCN(Cc1cc3ccccc3[nH]1)CC2 | / | -11% | i | / | -16% | /
Cc1ccccc1C(=O)Nc1nnc(-c2ccco2)s1 | 16 | ? | i | 1.3µM* | 4% | 4.1µM*
CCN(CC)C1CCN(C(=O)c2cc(COc3ccc(-n4cncn4)cc3)on2)C1 (centres undefined) | 2 | -19% | -3% | -1% | -14% | ?
CCS(=O)(=O)NCCCCc1ccccc1 | 12 | 2% | -11% | -21%[46.1 µM] | -5% | 16%
Nc1ccn([C@@H]2O[C@H](CNC(=O)[C@@H](Cc3cn(COCc4ccccc4)cn3)NC=O)[C@@H](O)[C@H]2O)c(=O)n1 | -3 | 0% | -24% | / | 6% | /
CCC(c1nc2ccccc2[nH]1)n1c(-c2ccc3ccccc3c2)nc2ccccc21 (centres undefined) | -13 | -7% | -4% | / | -12% | /
Cn1c(COc2ccccc2)nnc1SCc1nc2ccccc2[nH]1 | 10 | -4% | -14% | 18% | -26% | 27%
Cc1ccc(Cn2nnc3c(=O)[nH]c(C4CCN(C(=O)Cc5ccccc5F)CC4)nc32)cc1 | -35 | -18% | -3% | 2%[46.1 µM] | -13% | -12%[46.1 µM]
Cc1cc(S(=O)(=O)c2ccc(Cl)cc2)nc(S(=O)(=O)c2ccc(Cl)cc2)c1C#N | -98* | 28µM* | 11µM* | / | 11µM* | /
O=C(CSC1=NNC(c2ccccn2)S1)Nc1ccccc1 (centres undefined) | -97* | 4% | / | / | / | /
Oc1ccc(C[C@H]2CN([C@@H](Cc3ccc(O)cc3)CN3CCC[C@@H]3CN3C(=S)NC[C@@H]3Cc3ccccc3)C(=S)N2CCc2ccccc2)cc1 | -15 | -6% | -30% | / | -28% | /
CCC(C)N1C(=O)/C(=C\c2cnc(N(C)C)nc2)C(=O)NC1=S (centres undefined) | -39 | 22µM* | 7% | ? | 12% | 6%
CCOC(=O)[C@]12Cc3cc(Cl)ccc3[C@H]1N(C1CCCCC1)C(=O)c1cc(OC)ccc12 | -104* | 2.2µM* | ? | / | 3.5µM* | /
COc1ccc(-c2nc3sc(CCNS(=O)(=O)c4c(C)cc(C)cc4C)c(C)n3n2)cc1 | -83* | 17% | ? | / | ? | -19%[46.1 µM]
COc1ccccc1NC(=S)N(Cc1ccccc1)Cc1cccs1 | -20 | 17% | -11% | 1.4µM* | -4% | -2%
CC(C)c1ccc(C2CC(=O)c3cnc(NC(=O)c4ccco4)nc3C2)cc1 (centres undefined) | -2 | 8% | / | / | / | /
COc1cccc(CN2CCCC(C(=O)c3ccc4c(c3)OCO4)C2)c1OC (centres undefined) | -36 | -13% | -22% | 11µM* | -9% | -14%[46.1 µM]
COc1cccc(/C=N/NC(=O)c2cc3c(OC)cccc3[nH]2)c1O | -75* | -9% | ? | ? | ? | -5%
O=C(c1cc(COc2ccc3ncccc3c2)on1)N1CCC[C@H]1CO | ? | -11% | -11% | -21% | -17% | ?
Cc1cccc(C(=O)Nc2ccc3nc(SCCOc4ccccc4)sc3c2)c1 | -11 | -21% | -15% | -20%[46.1 µM] | -15% | 7%[46.1 µM]
O=C(COC(=O)c1ccccc1Nc1ccc(SC(F)F)cc1)NC1CC1 | -71* | 3% | -7% | ? | -4% | -1%
COc1ccc(-c2noc(-c3ccc(N4CCN(C)CC4)c([N+](=O)[O-])c3)n2)cc1OC | -105* | 31% | -17% | 6%[46.1 µM] | -28% | 0%[46.1 µM]
SMILES | HCMV antiviral | FMDV inh | Vaccinia mCherry | MARV entry inh | VACV Venus inh | Lassa entry inh
CCOC(=O)C1(C)CCN1C(=O)c1ccccc1OC (centres undefined) | -12 | -17% | 9% | / | 11% | /
CCCc1nnc(NC(=O)CCC(=O)N2CCN(Cc3ccc(OC)c(F)c3)CC2)s1 | -76* | ? | / | / | / | /
COc1ccc2c3c([nH]c2c1)[C@@H](CO)N(Cc1ccccc1)CC31CN(C(=O)Cc2ccccc2)C1 | 0 | / | / | / | / | /
Cc1ccc(Cl)cc1-c1cc(C(=O)NCc2cc(C(F)(F)F)cc(C(F)(F)F)c2)[nH]n1 | -10 | 40µM* | -27% | / | ? | /
O=C(Nc1cccc(-c2cn3ccccc3n2)c1)c1cccc(Cl)c1 | -33 | ? | ? | ? | 14µM* | ?
Cc1cnc(SCC2CCCO2)nc1C1CCCN(C(=O)c2ccc(S(N)(=O)=O)cc2)C1 (centres undefined) | / | 5% | -15% | / | 0% | /
COc1cccc(-c2nnc(SCC3CNC(=O)O3)n2-c2ccc(Cl)cc2)c1 (centres undefined) | -101* | -29% | -14% | 15% | -15% | -4%
O=S(=O)(c1ccc(-c2csc(-c3cccnc3)n2)cc1)N1CCCC1 | ? | -4% | / | 1% | / | 24%
CC(=O)N1CCC2(CCCN(c3cccc(-c4ccccc4)c3)C2)CC1 | / | 8% | / | / | / | /
O=C(Nc1ccccc1C(F)(F)F)N[C@H]1CC[C@@]23CCCN2C(=O)CCC[C@H]3C1Cc1ccccc1 (some centres undefined) | 5 | / | / | / | / | /
COc1cccc(C2c3cccn3-c3ccccc3N2C=NC(C)(C)C)c1 (centres undefined) | 22 | / | / | / | / | /
C/C(=N/NC(=O)c1cccs1)c1ccc(NC(=O)COc2ccc(Cl)cc2Cl)cc1 | -33 | 4% | i | ? | -13% | 13µM*
CCOC(=O)Nc1ccc(/C=C/c2ccnc3ccccc23)cc1 | / | / | -17% | / | ? | /
COc1ccc2c(CNCCc3ccco3)c(C(=O)O)n(Cc3ccc(F)cc3)c2c1 | -1 | -3% | -7% | / | -6% | -19%[46.1 µM]
COc1cccc(NC(=O)CN2C(=O)CC(c3ccco3)Sc3ccccc32)c1 (centres undefined) | -105* | -22% | -8% | 1%[46.1 µM] | -4% | /
CC(Sc1nc2ccccc2[nH]1)C(=O)Nc1ccccc1F (centres undefined) | -73* | -16% | -3% | ? | -6% | 14%[46.1 µM]
O=C1NC[C@H](Cc2ccccc2)N(C[C@@H]2CCCN2C[C@H](Cc2ccc(O)cc2)N2C[C@H](Cc3ccccc3)N(CC3CCCCCC3)C(=O)C2=O)C1=O | -19 | 24% | -29% | / | -17% | /
Cc1ccc(S(=O)(=O)NCCCNC(=O)OCc2ccccc2)cc1 | ? | 21% | -26% | 4% | -23% | -19%
